What was measured:
Assay in all cases: DAPPL (digital affinity profiling via proximity ligation, sequencing); 10 mM Tris-HCl pH 7.5, 50 mM NaCl, 1 mM DTT, 4% glycerol, room temperature, 30 min; GST-TFs on glutathione beads, 16-mer random dsDNA library, 0.1% formaldehyde crosslink after washing; high values mean tight binding
[1] = molecular target: T1, FLI1 (Homo sapiens, UniProt Q01543 1-452); conditions: protein: recombinant; tags: N-terminal GST; dsDNA, one strand shown
T1 sequence: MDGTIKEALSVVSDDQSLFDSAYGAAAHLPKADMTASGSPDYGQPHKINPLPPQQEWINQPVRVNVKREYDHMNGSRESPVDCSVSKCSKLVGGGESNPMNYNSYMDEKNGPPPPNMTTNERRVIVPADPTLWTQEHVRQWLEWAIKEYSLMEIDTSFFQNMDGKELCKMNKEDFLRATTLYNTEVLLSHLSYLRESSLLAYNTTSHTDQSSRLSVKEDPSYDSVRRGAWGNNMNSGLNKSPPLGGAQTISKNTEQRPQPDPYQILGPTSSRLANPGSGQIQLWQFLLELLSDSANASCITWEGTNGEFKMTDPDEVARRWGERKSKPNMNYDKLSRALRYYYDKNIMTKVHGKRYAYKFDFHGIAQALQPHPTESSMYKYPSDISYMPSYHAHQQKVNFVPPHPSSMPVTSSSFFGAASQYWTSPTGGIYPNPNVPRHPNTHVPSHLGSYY
In short: (§1)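 The binding signal reported is, for every hexamer, its read frequency for a factor over its read frequency for the tag-only sample. Reads came from pools of yeast-expressed, GST-fused human transcription factors on glutathione beads, barcoded with DNA and mixed with that sample, which were incubated with 200 nmole of a random double-stranded 16-mer DNA library in Tris/NaCl/DTT/glycerol buffer at room temperature for 30 min. After washing, the pools were crosslinked with 0.1% formaldehyde, proximity-ligated with BsaI/T4 ligase for 1 h at 37 °C, PCR-amplified and sequenced on an Illumina NextSeq500.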

[2] = molecular target: T2, ELK1 (Homo sapiens, UniProt P19419 1-428); conditions: protein: recombinant; tags: N-terminal GST; dsDNA, one strand shown
T2 sequence: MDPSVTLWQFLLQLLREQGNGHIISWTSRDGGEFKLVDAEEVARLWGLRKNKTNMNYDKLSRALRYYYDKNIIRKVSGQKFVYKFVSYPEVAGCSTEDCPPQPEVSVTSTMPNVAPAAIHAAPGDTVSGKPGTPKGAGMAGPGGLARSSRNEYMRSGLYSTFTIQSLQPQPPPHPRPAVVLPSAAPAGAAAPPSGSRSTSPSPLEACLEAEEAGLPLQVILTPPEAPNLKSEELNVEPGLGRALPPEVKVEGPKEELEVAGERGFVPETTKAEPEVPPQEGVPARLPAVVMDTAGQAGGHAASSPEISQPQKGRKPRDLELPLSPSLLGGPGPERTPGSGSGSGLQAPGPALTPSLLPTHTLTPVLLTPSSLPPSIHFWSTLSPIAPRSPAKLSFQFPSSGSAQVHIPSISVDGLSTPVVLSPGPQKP
In short: as §1

[3] = molecular target: T3, GABPA (Homo sapiens, UniProt Q06546 1-454); conditions: protein: recombinant; tags: N-terminal GST; dsDNA, one strand shown
T3 sequence: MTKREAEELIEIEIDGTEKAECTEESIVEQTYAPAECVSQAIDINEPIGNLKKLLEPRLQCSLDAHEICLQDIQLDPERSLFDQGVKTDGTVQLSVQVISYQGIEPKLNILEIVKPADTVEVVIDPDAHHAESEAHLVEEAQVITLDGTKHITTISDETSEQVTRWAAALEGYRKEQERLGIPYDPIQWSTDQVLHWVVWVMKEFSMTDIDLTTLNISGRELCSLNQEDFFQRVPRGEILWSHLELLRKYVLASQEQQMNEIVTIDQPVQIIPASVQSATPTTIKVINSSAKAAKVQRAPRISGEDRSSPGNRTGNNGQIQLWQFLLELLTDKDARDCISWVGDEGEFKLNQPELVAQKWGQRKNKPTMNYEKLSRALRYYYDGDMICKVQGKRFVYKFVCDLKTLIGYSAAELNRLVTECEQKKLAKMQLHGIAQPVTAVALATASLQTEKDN
In short: as §1

[4] = molecular target: T4, ERG (Homo sapiens, UniProt P11308 1-479); conditions: protein: recombinant; tags: N-terminal GST; dsDNA, one strand shown
T4 sequence: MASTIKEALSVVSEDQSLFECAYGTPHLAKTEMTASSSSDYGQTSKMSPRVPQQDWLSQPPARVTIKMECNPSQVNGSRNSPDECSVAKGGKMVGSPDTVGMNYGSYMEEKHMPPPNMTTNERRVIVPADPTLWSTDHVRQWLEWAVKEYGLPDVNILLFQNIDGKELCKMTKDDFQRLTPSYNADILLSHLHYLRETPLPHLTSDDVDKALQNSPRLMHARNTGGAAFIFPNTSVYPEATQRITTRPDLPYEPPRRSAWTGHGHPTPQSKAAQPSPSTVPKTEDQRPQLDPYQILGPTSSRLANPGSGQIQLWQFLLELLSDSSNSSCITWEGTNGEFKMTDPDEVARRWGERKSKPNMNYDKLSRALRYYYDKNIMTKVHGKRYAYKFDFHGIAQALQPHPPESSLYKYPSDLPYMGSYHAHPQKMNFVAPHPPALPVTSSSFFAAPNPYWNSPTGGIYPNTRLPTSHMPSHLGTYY
In short: as §1

[5] = molecular target: ELF1 (Homo sapiens, UniProt P32519 1-619); conditions: protein: recombinant; tags: N-terminal GST; dsDNA, one strand shown
Sequence of ELF1 (P32519 whole entry): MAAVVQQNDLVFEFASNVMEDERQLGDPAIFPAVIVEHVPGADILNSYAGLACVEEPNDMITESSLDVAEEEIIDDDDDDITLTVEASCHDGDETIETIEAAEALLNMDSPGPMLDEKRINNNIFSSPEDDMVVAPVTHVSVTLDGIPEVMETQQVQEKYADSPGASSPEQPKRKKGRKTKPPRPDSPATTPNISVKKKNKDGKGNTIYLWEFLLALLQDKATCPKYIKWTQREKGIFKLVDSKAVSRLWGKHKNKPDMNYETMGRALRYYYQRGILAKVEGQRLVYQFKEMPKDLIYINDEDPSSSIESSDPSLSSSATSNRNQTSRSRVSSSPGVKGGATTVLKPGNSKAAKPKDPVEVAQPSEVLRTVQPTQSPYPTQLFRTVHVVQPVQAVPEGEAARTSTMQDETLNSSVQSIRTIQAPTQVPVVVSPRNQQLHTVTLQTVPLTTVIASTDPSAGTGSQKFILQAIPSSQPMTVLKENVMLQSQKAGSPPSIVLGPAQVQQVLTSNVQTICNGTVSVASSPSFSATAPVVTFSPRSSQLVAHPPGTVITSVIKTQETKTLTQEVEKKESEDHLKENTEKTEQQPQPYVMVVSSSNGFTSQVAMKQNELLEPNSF
In short: as §1

[6] = molecular target: T5, EHF (Homo sapiens, UniProt Q9NZC4 1-300); conditions: protein: recombinant; tags: N-terminal GST; dsDNA, one strand shown
T5 sequence: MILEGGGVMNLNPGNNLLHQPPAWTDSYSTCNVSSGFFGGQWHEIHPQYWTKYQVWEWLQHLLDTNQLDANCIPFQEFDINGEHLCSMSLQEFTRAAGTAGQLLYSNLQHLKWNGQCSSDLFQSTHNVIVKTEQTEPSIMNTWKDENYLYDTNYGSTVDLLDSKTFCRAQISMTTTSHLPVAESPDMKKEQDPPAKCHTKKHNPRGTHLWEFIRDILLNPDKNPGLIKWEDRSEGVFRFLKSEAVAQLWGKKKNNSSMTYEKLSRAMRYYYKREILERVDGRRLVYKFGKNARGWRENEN
In short: as §1

[7] = molecular target: SPIB (Homo sapiens, UniProt Q01892 1-262); conditions: protein: recombinant; tags: N-terminal GST; dsDNA, one strand shown
Sequence of SPIB (Q01892 whole entry): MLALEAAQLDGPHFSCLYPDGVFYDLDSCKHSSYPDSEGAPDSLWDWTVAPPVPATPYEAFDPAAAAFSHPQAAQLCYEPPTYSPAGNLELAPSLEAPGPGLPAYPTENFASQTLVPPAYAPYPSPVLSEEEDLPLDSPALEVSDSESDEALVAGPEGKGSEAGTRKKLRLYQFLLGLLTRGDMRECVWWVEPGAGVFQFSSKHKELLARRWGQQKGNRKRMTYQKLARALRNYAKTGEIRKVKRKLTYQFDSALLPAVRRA
In short: as §1

[8] = molecular target: T6, ELK3 (Homo sapiens, UniProt P41970 1-407); conditions: protein: recombinant; tags: N-terminal GST; dsDNA, one strand shown
T6 sequence: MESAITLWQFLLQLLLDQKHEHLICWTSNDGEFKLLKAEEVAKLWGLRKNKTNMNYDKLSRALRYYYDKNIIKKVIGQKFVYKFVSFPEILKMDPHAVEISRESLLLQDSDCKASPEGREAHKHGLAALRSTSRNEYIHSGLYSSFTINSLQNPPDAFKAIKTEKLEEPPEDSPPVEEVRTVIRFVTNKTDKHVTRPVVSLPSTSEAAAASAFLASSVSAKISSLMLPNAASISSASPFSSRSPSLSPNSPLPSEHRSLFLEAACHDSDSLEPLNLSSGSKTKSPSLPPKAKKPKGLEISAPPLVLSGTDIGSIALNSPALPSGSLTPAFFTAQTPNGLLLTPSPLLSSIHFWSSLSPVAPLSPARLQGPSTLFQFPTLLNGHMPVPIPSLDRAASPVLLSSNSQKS
In short: as §1

[9] = molecular target: ETV5 (Homo sapiens, UniProt P41161 1-510); conditions: protein: recombinant; tags: N-terminal GST; dsDNA, one strand shown
Sequence of ETV5 (P41161 whole entry): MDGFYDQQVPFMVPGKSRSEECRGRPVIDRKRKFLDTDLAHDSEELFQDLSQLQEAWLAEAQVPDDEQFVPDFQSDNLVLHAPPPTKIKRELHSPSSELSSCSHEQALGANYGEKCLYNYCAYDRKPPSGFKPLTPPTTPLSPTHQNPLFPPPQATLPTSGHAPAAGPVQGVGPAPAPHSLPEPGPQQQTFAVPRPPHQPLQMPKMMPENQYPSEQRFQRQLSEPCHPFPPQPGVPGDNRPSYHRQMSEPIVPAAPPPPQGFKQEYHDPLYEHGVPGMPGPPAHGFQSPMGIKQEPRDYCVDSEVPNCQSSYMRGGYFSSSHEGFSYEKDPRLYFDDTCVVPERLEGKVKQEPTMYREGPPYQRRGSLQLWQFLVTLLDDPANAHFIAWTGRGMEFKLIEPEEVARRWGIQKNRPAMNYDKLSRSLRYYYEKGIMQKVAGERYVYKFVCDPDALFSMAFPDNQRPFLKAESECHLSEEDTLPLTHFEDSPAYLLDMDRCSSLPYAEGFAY
In short: as §1

[10] = molecular target: HSF1 (Homo sapiens, UniProt Q00613 1-529); conditions: protein: recombinant; tags: N-terminal GST; chain copies: 3; dsDNA, one strand shown
Sequence of HSF1 (Q00613 whole entry): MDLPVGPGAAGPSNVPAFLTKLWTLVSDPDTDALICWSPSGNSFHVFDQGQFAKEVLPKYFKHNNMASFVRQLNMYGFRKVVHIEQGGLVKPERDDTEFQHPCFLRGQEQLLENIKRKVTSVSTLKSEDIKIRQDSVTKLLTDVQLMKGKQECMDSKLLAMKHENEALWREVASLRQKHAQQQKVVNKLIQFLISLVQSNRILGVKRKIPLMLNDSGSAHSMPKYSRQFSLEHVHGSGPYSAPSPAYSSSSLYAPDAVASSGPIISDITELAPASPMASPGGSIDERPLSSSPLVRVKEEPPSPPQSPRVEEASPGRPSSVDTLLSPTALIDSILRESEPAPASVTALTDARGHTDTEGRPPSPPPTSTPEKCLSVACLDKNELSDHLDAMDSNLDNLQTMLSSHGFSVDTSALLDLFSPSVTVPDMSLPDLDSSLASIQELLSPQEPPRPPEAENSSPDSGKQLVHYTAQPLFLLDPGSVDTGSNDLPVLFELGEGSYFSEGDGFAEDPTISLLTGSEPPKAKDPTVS
In short: as §1

[11] = molecular target: T7, SPIC (Homo sapiens, UniProt Q8N5J4 1-248); conditions: protein: recombinant; tags: N-terminal GST; dsDNA, one strand shown
T7 sequence: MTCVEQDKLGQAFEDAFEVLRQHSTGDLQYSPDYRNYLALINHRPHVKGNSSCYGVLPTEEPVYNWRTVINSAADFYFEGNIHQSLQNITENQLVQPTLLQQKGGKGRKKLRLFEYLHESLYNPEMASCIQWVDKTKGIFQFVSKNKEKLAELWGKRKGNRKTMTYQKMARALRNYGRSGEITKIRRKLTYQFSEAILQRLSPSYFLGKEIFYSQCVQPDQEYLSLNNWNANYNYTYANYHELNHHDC
In short: as §1

[12] = molecular target: ELF4 (Homo sapiens, UniProt Q99607 1-663); conditions: protein: recombinant; tags: N-terminal GST; dsDNA, one strand shown
Sequence of ELF4 (Q99607 whole entry): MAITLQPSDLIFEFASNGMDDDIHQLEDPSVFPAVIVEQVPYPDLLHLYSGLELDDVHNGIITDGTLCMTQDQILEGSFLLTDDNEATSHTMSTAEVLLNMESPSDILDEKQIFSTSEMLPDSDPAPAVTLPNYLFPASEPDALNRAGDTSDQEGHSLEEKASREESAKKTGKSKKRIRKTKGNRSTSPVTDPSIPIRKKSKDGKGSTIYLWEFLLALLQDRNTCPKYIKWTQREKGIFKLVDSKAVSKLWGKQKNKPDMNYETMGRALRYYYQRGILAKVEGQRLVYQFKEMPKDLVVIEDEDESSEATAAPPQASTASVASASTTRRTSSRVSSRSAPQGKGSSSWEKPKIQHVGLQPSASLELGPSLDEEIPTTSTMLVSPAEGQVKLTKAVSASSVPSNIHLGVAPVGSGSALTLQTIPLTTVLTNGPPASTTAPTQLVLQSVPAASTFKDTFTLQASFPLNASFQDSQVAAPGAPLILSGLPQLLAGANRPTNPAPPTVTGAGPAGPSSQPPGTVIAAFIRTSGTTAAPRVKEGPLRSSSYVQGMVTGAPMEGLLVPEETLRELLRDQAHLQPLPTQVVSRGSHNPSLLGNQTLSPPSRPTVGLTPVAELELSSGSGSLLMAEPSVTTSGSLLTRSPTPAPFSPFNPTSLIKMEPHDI
In short: as §1

[13] = molecular target: T8, ELK4 (Homo sapiens, UniProt P28324-2 1-405); conditions: protein: recombinant; tags: N-terminal GST; dsDNA, one strand shown
T8 sequence: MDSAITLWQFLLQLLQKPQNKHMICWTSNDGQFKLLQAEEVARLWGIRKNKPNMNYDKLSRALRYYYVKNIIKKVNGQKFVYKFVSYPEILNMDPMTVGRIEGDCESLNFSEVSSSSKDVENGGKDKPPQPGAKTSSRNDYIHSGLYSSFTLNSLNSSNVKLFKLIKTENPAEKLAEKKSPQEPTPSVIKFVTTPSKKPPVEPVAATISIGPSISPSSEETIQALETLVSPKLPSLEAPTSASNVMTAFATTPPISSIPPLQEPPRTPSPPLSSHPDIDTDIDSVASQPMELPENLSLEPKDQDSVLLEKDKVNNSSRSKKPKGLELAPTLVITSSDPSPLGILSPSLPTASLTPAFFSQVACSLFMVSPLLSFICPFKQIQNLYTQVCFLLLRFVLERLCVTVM
In short: as §1

[14] = molecular target: T9, ETV2 (Homo sapiens, UniProt O00321 1-342); conditions: protein: recombinant; tags: N-terminal GST; dsDNA, one strand shown
T9 sequence: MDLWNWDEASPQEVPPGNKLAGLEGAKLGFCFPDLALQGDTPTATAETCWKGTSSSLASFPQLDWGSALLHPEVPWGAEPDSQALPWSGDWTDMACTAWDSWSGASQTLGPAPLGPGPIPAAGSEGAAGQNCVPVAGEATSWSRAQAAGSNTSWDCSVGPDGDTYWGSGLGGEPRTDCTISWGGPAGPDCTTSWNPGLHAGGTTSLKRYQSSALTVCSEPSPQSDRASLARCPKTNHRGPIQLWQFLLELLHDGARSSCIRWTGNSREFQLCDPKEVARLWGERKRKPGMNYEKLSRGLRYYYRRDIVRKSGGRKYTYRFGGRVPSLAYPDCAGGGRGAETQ
In short: as §1

[15] = molecular target: T10, ELF3 (Homo sapiens, UniProt P78545 1-371); conditions: protein: recombinant; tags: N-terminal GST; dsDNA, one strand shown
T10 sequence: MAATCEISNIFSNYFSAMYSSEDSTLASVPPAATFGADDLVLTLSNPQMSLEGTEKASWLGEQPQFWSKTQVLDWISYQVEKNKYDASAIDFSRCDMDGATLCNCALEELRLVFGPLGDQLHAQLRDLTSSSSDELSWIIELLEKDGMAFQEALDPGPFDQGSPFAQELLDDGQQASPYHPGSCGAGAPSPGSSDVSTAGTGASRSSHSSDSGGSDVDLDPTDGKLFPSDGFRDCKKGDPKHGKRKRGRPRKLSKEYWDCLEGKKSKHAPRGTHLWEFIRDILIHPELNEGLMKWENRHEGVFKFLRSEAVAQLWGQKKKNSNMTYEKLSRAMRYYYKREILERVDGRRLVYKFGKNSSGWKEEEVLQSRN
In short: as §1

[16] = molecular target: ETV1 (Homo sapiens, UniProt P50549 1-477); conditions: protein: recombinant; tags: N-terminal GST; dsDNA, one strand shown
Sequence of ETV1 (P50549 whole entry): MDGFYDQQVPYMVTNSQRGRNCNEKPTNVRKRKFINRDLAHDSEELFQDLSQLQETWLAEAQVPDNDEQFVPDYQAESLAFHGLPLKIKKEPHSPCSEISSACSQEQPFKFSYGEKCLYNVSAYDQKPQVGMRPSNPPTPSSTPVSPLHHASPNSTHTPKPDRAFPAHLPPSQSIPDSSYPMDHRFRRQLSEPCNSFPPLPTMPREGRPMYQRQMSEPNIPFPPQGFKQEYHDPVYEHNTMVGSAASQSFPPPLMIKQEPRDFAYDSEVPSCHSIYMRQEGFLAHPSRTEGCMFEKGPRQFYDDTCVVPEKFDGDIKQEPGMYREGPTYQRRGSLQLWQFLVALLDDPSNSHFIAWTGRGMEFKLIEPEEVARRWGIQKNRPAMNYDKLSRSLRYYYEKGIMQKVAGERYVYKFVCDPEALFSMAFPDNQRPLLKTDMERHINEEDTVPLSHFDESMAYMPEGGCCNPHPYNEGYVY
In short: as §1

[17] = molecular target: T11, FEV (Homo sapiens, UniProt Q99581 1-238); conditions: protein: recombinant; tags: N-terminal GST; dsDNA, one strand shown
T11 sequence: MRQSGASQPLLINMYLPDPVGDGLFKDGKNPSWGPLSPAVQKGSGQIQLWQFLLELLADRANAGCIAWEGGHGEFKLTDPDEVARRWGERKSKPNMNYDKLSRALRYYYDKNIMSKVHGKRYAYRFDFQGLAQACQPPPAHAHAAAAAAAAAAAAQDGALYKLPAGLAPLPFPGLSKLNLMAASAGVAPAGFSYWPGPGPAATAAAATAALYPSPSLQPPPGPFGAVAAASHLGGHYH
In short: as §1

Row | Sequence | binding signal [1] | binding signal [2] | binding signal [3] | binding signal [4] | binding signal [5] | binding signal [6] | binding signal [7] | binding signal [8] | binding signal [9] | binding signal [10] | binding signal [11] | binding signal [12] | binding signal [13] | binding signal [14] | binding signal [15] | binding signal [16] | binding signal [17]
1 | TCGACG | 1.23 fold enrichment (6-mer frequency, TF over GST control) | 1.14 fold enrichment (6-mer frequency, TF over GST control) | 1.06 fold enrichment (6-mer frequency, TF over GST control) | 1.04 fold enrichment (6-mer frequency, TF over GST control) | 1.1 fold enrichment (6-mer frequency, TF over GST control) | 1.21 fold enrichment (6-mer frequency, TF over GST control) | 1.05 fold enrichment (6-mer frequency, TF over GST control) | 1.02 fold enrichment (6-mer frequency, TF over GST control) | 1.17 fold enrichment (6-mer frequency, TF over GST control) | 1.15 fold enrichment (6-mer frequency, TF over GST control) | 1.07 fold enrichment (6-mer frequency, TF over GST control) | 1.08 fold enrichment (6-mer frequency, TF over GST control) | 1.08 fold enrichment (6-mer frequency, TF over GST control) | 1.18 fold enrichment (6-mer frequency, TF over GST control) | 1.06 fold enrichment (6-mer frequency, TF over GST control) | 1.05 fold enrichment (6-mer frequency, TF over GST control) | –
2 | CACCGA | 1.01 fold enrichment (6-mer frequency, TF over GST control) | 1.01 fold enrichment (6-mer frequency, TF over GST control) | 1.08 fold enrichment (6-mer frequency, TF over GST control) | 1.08 fold enrichment (6-mer frequency, TF over GST control) | 1.11 fold enrichment (6-mer frequency, TF over GST control) | 1.08 fold enrichment (6-mer frequency, TF over GST control) | – | 1 fold enrichment (6-mer frequency, TF over GST control) | 1.1 fold enrichment (6-mer frequency, TF over GST control) | 1.06 fold enrichment (6-mer frequency, TF over GST control) | 1.05 fold enrichment (6-mer frequency, TF over GST control) | 1.08 fold enrichment (6-mer frequency, TF over GST control) | 1.13 fold enrichment (6-mer frequency, TF over GST control) | 1.1 fold enrichment (6-mer frequency, TF over GST control) | 1.04 fold enrichment (6-mer frequency, TF over GST control) | 1.1 fold enrichment (6-mer frequency, TF over GST control) | 1.1 fold enrichment (6-mer frequency, TF over GST control)

Source: paper PMC7862700, “An all-to-all approach to the identification of sequence-specific readers for epigenetic DNA modifications on cytosine”
